Compound activity: PubChem, National Center for Advancing Translational Sciences (NCATS)
uPA surface inh = inhibitors of cell surface uPA generation; cell surface uPA generation assay, qHTS; Potency, µM (highest dose often 38.3 µM), without a hit: at the highest dose activity change, negative = inhibition, hits mostly inhibitors; 330,000 tested, 0.31% active; AID 540303; active = well fitted inhibition curve with a large enough effect; inconclusive = small, poorly fitted or top-dose-only effect; inactive = no such curve, though single readings can be large or run the other way; tested in mouse RAW 264.7 cells; also: potency is read from the fitted curve at half-maximal effect; % is scaled to controls: 0 for no effect and ±100 for the full control effect; nearly all actives have a fitted effect of over 55% in size
TCR activator = T cell receptor activation | 330,000 tested, under 10 active | primary human leukocytes, anti-CD3, IL-2 HTRF, 48 h | Potency, µM (doses to about 9.22 µM), for the others: at the top dose activation of IL-2 secretion, most hits filed as activators | AID 504894; also: % of control where 0% means no effect
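Human primary leukocytes + a-CD3 beads + cpd, 48 hr; IL-2 in supernatant by HTRF (ex 320nm / em 665nm). No co-stimulatory signal supplied.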
MBNL1-CUG inh = MBNL1-poly(CUG) RNA binding inhibition; Potency, µM (highest dose often 57.5 µM), for the others: top-dose activity change, negative = inhibition, hits mostly inhibitors; AID 2675; TR-FRET MBNL1-His/biotin-(CUG)12 binding, 665/545 ratio; Q9NR56; 280,000 tested, 0.036% active; active = well fitted inhibition curve with a large enough effect in the signal ratio, with a control signal flat, not every such curve was filed as active; inconclusive = small, poorly fitted or top-dose-only effect, or effect the other way, or a change in a side signal; inactive = no such curve, though single readings can be large or run the other way; the % refers to the signal ratio; also: potency is read from the fitted curve at half-maximal effect; % is scaled to controls: 0 for no effect and ±100 for the full control effect
Target sequence (Q9NR56 whole entry, looked up): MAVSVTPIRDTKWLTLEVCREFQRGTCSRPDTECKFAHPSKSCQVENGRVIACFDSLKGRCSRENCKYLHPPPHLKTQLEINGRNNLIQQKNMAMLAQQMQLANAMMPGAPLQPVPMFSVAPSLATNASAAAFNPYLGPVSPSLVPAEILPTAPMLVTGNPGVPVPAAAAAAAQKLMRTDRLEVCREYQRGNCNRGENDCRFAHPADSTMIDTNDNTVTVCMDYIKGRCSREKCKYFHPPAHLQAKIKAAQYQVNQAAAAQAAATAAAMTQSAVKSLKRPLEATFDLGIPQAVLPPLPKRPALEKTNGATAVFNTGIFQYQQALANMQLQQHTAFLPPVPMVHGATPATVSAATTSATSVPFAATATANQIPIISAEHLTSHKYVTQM
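His-tagged MBNL1 binding to biotinylated (CUG)12 RNA was measured by TR-FRET using terbium anti-His antibody (0.055 ng/ul final) and streptavidin-XL665 (5 nM final). Compounds were titrated 92 nM to 58 uM; 60 min at room temperature.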
Chronic BCR inh = blocks chronic active B-cell receptor signaling | ABC-DLBCL IkBa-CBG/CBR reporter, luminescence ratio, 4 h | Potency, µM (highest dose often 46.1 µM), for the others: at the highest dose activity change, negative = inhibition, actives largely listed as inhibitors | 340,000 tested, 0.05% active; active = well fitted inhibition curve with a large enough effect in the signal ratio, with a control signal flat, not every such curve was filed as active; inconclusive = small, poorly fitted or top-dose-only effect, or effect the other way, or a change in a side signal; the % refers to the signal ratio;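 also: potency is read from the fitted curve at half-maximal effect; plate controls were basal doxycycline-induced cells for no effect and cells given 10 µM MG132 for full effect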
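TMD8 human ABC-DLBCL cells with doxycycline-inducible IκBα–green luciferase fusion and unfused red luciferase, in 0.5% FBS medium; compounds up to 46 uM, 4 h at 37C. Green/red luminescence ratio, filter-overlap corrected, fitted to concentration-response curves.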
Vif-A3G inh = inhibitors of Vif-APOBEC3G interaction; Potency, µM (doses to about 46.1 µM), for the others: at the top dose activity, negative = active, most hits filed as inhibitors; Q9HC16; HeLa A3G-eYFP + Vif (tagged APOBEC3G with the HIV-1 protein that degrades it), YFP fluorescence, overnight; 410,000 tested, 0.076% active; also: potency is read from the fitted curve at half-maximal effect; % is scaled to controls: 0 for no effect and ±100 for the full control effect; nearly all actives have a fitted effect of over 60% in size
Target sequence (Q9HC16 whole entry, looked up): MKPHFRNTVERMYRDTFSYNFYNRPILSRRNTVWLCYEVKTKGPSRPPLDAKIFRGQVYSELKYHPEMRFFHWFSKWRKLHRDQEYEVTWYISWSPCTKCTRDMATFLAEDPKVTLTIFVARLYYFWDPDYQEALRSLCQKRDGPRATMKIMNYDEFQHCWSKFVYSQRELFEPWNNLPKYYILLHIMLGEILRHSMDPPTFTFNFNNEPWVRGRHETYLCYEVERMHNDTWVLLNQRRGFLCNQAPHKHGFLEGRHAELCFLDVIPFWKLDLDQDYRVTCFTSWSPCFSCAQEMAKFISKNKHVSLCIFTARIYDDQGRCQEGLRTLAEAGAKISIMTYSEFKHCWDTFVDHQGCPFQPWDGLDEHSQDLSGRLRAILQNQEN
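Read-out is eYFP fluorescence (Ex 488/Em 500-530) from Vif-expressing HeLa A3G-eYFP cells; more signal means A3G escaped Vif-mediated degradation. Cells plated overnight, compound pinned in, incubated overnight at 37 deg C.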
Vif-A3F inh = blocks the Vif interaction with APOBEC3F | HeLa A3F-eYFP + Vif (tagged APOBEC3F with the HIV-1 protein that degrades it), YFP fluorescence increase | Potency, µM (titrated, usually from 46.1 µM), for inactives: at the top dose activity, negative = active | 390,000 tested, 0.2% active; also: potency is read from the fitted curve at half-maximal effect; % of control where 0% means no effect; nearly all actives have a fitted effect of over 65% in size
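Fluorescence increase (Ex 488/Em 500-530) after overnight compound treatment at 37 deg C flags inhibition of Vif-driven A3F-eYFP loss in stable HeLa A3F-eYFP/Vif cells seeded overnight beforehand.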
Starred values were filed as active, the others as inactive; ? = inconclusive; . = no result given; [ ] = dose if it differs, or a comment. Sampled rows, rich in hits. Any-hit rate of the full collection: about 0.54%. Unless noted, calls follow the shape of the dose curve; as a rule, active = well fitted curve in the direction sought with a large enough effect; inconclusive = small, poorly fitted or top-dose-only effect, or another doubt; inactive = no such curve, though single readings can be large; an effect the other way counts as inactive or inconclusive.

SMILES	uPA surface inh	TCR activator	MBNL1-CUG inh	Chronic BCR inh	Vif-A3G inh	Vif-A3F inh
N#Cc1ccc(/C=C\c2nccc3c2[nH]c2ccccc23)cc1	0.9%	-2.6%	10.9%	?	12.6µM*	?
Cc1ccc2nc(/C(C#N)=C\c3ccc([N+](=O)[O-])o3)[nH]c2c1	?	3.4%	-8.6%	7.3%	6.31µM*	?
Cc1cc(/C=C/c2ccnc3ccccc23)ccc1N	.	.	.	.	10µM*	.
COc1ccc(C(CCN2CCOCC2)c2c(OC)cc(OC)c3c(-c4ccccc4)cc(=O)oc23)cc1 (stereo not given)	14.1µM*	-0.3%[46.1 µM]	.	?	-4.5%	-0.7%
CN(C)c1ccc(/C=C/c2ccnc3ccccc23)cc1	.	.	.	.	11.2µM*	.
CCCCCCCCCCCCCCCC[n+]1ccc(C)c2ccccc21	.	.	.	.	-11.0%	.
COc1cc2c3nnc(-c4ccc(F)cc4)c-3cn(Cc3cccc(F)c3)c2cc1OC	5.9%	-3.6%	8.4%	2.1%	7.94µM*	6.31µM*
CCOC(=O)/C(C#N)=N\Nc1cc(Cl)ccc1OC	5.2%	-0.3%	-11.1%	5.4%	-4.8%	10µM*
O=C(/C=C/c1ccccc1)Nc1cccc(C(=O)NC2CC2)c1	12.6µM*	-2.8%	.	.	-0.7%	4.4%
O=C(CCl)N1CCN(S(=O)(=O)c2ccc3c(c2)CCC3)CC1	1µM*	0.8%	.	?	?	0.9%
CC(C)OC(=O)c1cc(C(=O)c2cc(Br)ccc2O)coc1=N	1.1%	-5.8%	-6.3%	?	-19.7%	?
CCc1cccc(NC(=O)c2cnn(-c3ccccc3)c2C)c1	?	1.8%	-6.5%	?	-0.5%	-8.7%
CC(=O)NC1=CC(=O)c2nonc2C1=O	.	.	.	.	-11.1%	.
CCc1noc(C)c1C(=O)OCC(=O)Nc1ccccc1SC	?	-2.4%	.	?	-2.2%	7.1%
COc1cc2c(c(OC)c1OC)-c1ccc(NC(=O)c3ccccc3)c(=O)cc1[C@@H](NC(C)=O)CC2	7.5%	5.8%	?	22.4µM*	0.8%	-5.4%
COC(=O)c1ccccc1NC(=O)/C=C/c1cc(OC)c(OC)c(OC)c1	2.0%	-4.4%	0.9%	16.4µM*	-9.1%	2.9%
CC(C)NC(=O)c1ccc2c3n(nc2c1)-c1ccccc1CO3	0.794µM*	-3.1%	?	3.0%	3.6%	-8.6%
CC(=O)NC(c1cccc([N+](=O)[O-])c1)c1ccc2cccnc2c1O (stereo not given)	-13.0%	7.6%	?	?	-8.3%	?
O=C(C[n+]1ccnc2ccccc21)c1ccc(Br)cc1	.	.	.	.	-0.7%	.
C=C(C(=O)c1ccccc1)C(C)C(=C)C(=O)c1ccccc1	11.0%	-4.9%[46.1 µM]	-1.7%	?	5.01µM*	?
COc1cc2c(cc1OC)C1=CC(=O)C(=O)N1C(C)(C)C2	-1.0%	8.8%	?	?	7.08µM*	?
COc1cc(/C=C2\SC(N)=NC2=O)cc(Br)c1O	12.5%	.	?	-15.6%	11.2µM*	?
CCCCOc1ccc(-c2cn3ccccc3n2)cc1[N+](=O)[O-]	7.94µM*	10.6%[46.1 µM]	11.5%	3.8%	1.9%	-5.2%
COc1ccc(/C=C/c2ccccn2)cc1	.	.	.	.	3.3%	.
Cc1nn(CCC(=O)NNC(=S)NCC(C)C)c(C)c1Br	.	0.0%	-1.0%	16.4µM*	1.5%	-3.6%
SMILES	uPA surface inh	TCR activator	MBNL1-CUG inh	Chronic BCR inh	Vif-A3G inh	Vif-A3F inh
CC(C)(C)n1ncc2c(=O)n(Cc3cccc(F)c3)cnc21	.	.	.	.	2.1%	.
CCCCOc1ccccc1C1CC(=O)Nc2cc(C)c(C)cc21 (stereo not given)	.	.	.	?	-14.5%	0.5%
Cc1noc(C)c1C(=O)OCC(=O)Nc1ccccc1SCC#N	5.7%	0.2%	.	?	-18.8%	22.4µM*
COc1ccc2nc3ccccc3nc2c1NC(=O)c1ccc(Br)cc1	-5.9%	5.4%[46.1 µM]	.	3.5%	?	6.31µM*
Cc1cc(-c2ccccc2)c2c3c(c(-c4ccccc4)n2n1)c(=O)n(C)c(=O)n3C	-8.3%	-9.8%	-2.9%	-8.1%	?	25.1µM*
CC(C)OC(=O)c1cc(C(=O)c2cc(F)ccc2O)coc1=N	2.2%	-7.4%	5.1%	?	?	11.2µM*
Cn1c(=S)c2[nH]c(SCCN)nc2n(C)c1=O	-1.5%	5.0%	.	.	4.8%	6.6%
CCCC(=O)NC(c1ccc(OC)cc1)c1ccc2cccnc2c1O (stereo not given)	-0.5%	3.5%	52.9%	?	-14.8%	11.2µM*
CC(NC1=CC(=O)c2cccnc2C1=O)C(O)c1ccccc1 (stereo not given)	-11.7%	0.6%	.	.	10µM*	?
Cc1ccc(NC(=O)CNC(=O)c2ccc3c(c2)OCO3)nc1	3.2%	-4.6%	-5.1%	-21.2%	2.6%	-1.2%
O=C(/C=C/c1ccc(O)c(O)c1)OC(Cc1ccc(O)c(O)c1)C(=O)O (stereo not given)	5.6%	-0.5%	?	3.6%	4.2%	-0.5%
Cc1ccccc1OCC(=O)N/N=C/c1cccc(Oc2ccc([N+](=O)[O-])cc2[N+](=O)[O-])c1	11.2µM*	-2.9%[46.1 µM]	?	1.8%	0.8%	6.7%
COC(=O)c1cc(O)cc(OC)c1C(=O)c1c(O)cc(C)cc1O	-17.9%	-9.2%	2.8%	?	-14.1%	2.0%
O=C1C(=O)C(c2ccc(O)cc2O)Oc2cc(O)cc(O)c21 (stereo not given)	.	.	.	.	-1.2%	.
CCOC(=O)c1sc(NC(=S)NC(=O)c2ccco2)nc1C	-2.7%	-21.6%[46.1 µM]	4.5%	?	-0.7%	22.4µM*
Cn1c(=S)c2[nH]c(SCCN3CCCC3)nc2n(C)c1=O	3.6%	11.8%	?	11.2µM*	0.6%	?
CC[N+](C)(C)c1ccc(/C=C/c2ccc3ccccc3n2)cc1	.	.	.	.	-4.6%	.
CC(C)(C)n1ncc2c(=O)n(Cc3ccc([S+](=O)([O-])N4CCOCC4)cc3)cnc21	.	.	.	.	-0.4%	.
CCc1ccccc1N(C)C	.	.	.	.	-0.1%	.
CC(=O)/C=C(\C)Nc1ccccc1O	7.94µM*	-4.1%	23.3%	?	-21.7%	-2.6%
COC(=O)CC1C(=O)NC(C)=C1C(=O)OC (stereo not given)	.	.	0.2%	?	.	.
